This is one part of a sample in which hits are shown more often than they occur.
Peg3 imprint: induces erasure of genomic imprints in mouse ES cells | mouse ES Peg3-LacZ reporter, beta-gal luminescence, 40 h | Potency, µM (highest dose often 60.7 µM), hits mostly activators | 0.02% of 110,000 active | AID 1948
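Imprint erasure is scored as LacZ activity from the silenced maternal Peg3 allele in feeder-free female ES cells cultured 40 h with LIF. Luminescence is normalized to in-plate negative controls and fitted to the Hill equation.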
HEK293 cAMP ctrl: parental HEK293 cAMP activation (counter-screen); AID 938; 2.5% of 73,000 active; Potency, µM (series often up to 57.1 µM), usual class: activators; parental HEK293 CNG cAMP sensor, membrane potential fluorescence; note: nearly all actives have a fitted effect of over 55% in size
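Parental HEK 293 cells stably expressing a cAMP-gated CNG channel were loaded with membrane potential dye containing 100 uM RO 20-1724 for 60 min. Compound added for 30 min; depolarization read as fluorescence intensity at 590 nm.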
TSHR ag: activates the human thyroid stimulating hormone receptor. AID 926. HEK293-CNG-TSHR cells (CNG channel as cAMP sensor), membrane potential dye, cAMP. 0.48% of 73,000 active. Potency, µM (top dose mostly 57.1 µM), actives largely listed as activators. P16473; active = well fitted activation curve with a large enough effect in the main read-out, with a control signal flat, not every such curve was filed as active; inconclusive = small, poorly fitted or top-dose-only effect, or a change in a side signal; inactive = no such curve, though single readings can be large or run the other way; reference of the percent scale not stated here;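 note: the control signal comes from parental cells without the receptor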
Target sequence (P16473 whole entry, looked up): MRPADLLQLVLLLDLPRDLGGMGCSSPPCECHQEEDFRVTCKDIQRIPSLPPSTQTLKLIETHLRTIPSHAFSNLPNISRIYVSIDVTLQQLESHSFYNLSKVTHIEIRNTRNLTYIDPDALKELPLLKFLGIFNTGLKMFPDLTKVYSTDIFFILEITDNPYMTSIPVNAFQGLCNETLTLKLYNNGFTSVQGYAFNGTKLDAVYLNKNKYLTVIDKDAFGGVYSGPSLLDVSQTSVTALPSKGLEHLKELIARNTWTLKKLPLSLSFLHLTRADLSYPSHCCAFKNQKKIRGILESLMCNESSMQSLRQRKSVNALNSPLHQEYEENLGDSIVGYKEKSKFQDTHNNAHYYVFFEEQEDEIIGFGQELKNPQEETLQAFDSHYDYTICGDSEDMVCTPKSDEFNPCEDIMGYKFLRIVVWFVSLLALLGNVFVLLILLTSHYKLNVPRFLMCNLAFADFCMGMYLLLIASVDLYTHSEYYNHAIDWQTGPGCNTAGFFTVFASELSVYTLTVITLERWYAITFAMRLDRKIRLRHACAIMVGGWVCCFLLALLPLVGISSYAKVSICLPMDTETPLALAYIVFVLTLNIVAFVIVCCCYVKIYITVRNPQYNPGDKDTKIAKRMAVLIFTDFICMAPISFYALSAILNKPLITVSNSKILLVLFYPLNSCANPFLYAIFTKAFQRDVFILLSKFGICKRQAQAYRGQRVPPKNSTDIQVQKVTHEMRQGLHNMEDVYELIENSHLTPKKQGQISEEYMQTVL
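cAMP rise detected as CNG-channel membrane depolarization by fluorescent dye (emission 590 nm), 30 min after compound, following 60 min dye loading containing 100 uM RO 20-1724 at room temperature. Cells: TSHR/CNG HEK 293, with parental CNG HEK 293 as control.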
Of the large screens only hits and unclear results are named; the others gave an inactive call. Unless noted, calls come from the whole dose curve; as a rule, active = well fitted activation curve with a large enough effect; inconclusive = small, poorly fitted or top-dose-only effect; inactive = no such curve, though single readings can be large or run the other way.

CCC(C)(C)n1nnnc1C(c1ccncc1)N1CCN(c2cccc(OC)c2)CC1 (centres undefined)	HEK293 cAMP ctrl 2.51µM, TSHR ag inconclusive
O=C(NC1CCCCC1)C(c1cccs1)N(Cc1cccs1)C(=O)c1ccco1 (centres undefined)	HEK293 cAMP ctrl 0.4µM, TSHR ag inconclusive (no result: Peg3 imprint)
CCOc1cc(CNC(=O)c2ccc(C)c(NC(=O)c3nsc4ccccc34)c2)ccc1OC	none (no result: HEK293 cAMP ctrl, TSHR ag)
COc1ccc(N2CCN(c3oc(COc4ccccc4)nc3C#N)CC2)cc1	HEK293 cAMP ctrl 0.79µM, TSHR ag inconclusive (no result: Peg3 imprint)
O=C(NCc1ccc2c(c1)OCO2)c1ccc2snnc2c1	HEK293 cAMP ctrl 7.94µM, TSHR ag inconclusive
COC(=O)N1[C@H](Cc2ccccc2)C=C[C@]1(C)C(=O)O	none
COc1ccc2c3c1OC1C[C@@H](O)C=C[C@@]31CCN(C)C2 (some centres undefined)	none
c1ccc(-c2noc(CSc3nnc(Cc4cccs4)n3-c3ccccc3)n2)cc1	HEK293 cAMP ctrl 25µM, TSHR ag inconclusive
Nc1nc(SCC(=O)Nc2cccc(C(F)(F)F)c2)n[nH]1	none (no result: HEK293 cAMP ctrl, TSHR ag)
COc1cccc(Oc2cn[nH]c2-c2ccc(O)cc2O)c1	HEK293 cAMP ctrl 1µM, TSHR ag inconclusive
Cc1nc(SCC(=O)Nc2ccc3c(c2)OCCO3)c2oc3ccccc3c2n1	TSHR ag 4µM
CC(C)c1nn2c(=O)cc(COC(=O)c3ccc(NC(=O)CCc4ccccc4)cc3)nc2s1	none (no result: HEK293 cAMP ctrl, TSHR ag)
CCc1nc(SCC(=O)Nc2ccc3c(c2)OCCO3)c2oc3ccccc3c2n1	none (no result: TSHR ag)
O=C(NCc1ccccc1)NC1COc2ccccc2C1 (centres undefined)	none (no result: HEK293 cAMP ctrl, TSHR ag)
O=C(NC1CCCCC1)C(c1cccs1)N(CC1CCCO1)C(=O)c1csnn1 (centres undefined)	HEK293 cAMP ctrl inconclusive, TSHR ag inconclusive
O=C(O)CC(c1ccccc1)c1ccccc1	none
CCc1ccccc1OC[C@@H](O)CN[C@H]1CCCc2ccccc21	HEK293 cAMP ctrl 40µM, TSHR ag inconclusive
COc1cccc(C(c2nnnn2CCc2ccccc2)N2CCN(c3ccccc3)CC2)c1OC (centres undefined)	HEK293 cAMP ctrl 7.9µM, TSHR ag inconclusive
N#CCSc1nnc2ccc3ccccc3n12	none
COc1ccc(Cl)cc1N=Nc1ncc[nH]1	none
Cc1cccc2cc(C#N)c(SCC(=O)N3CCC(C)CC3)nc12	HEK293 cAMP ctrl 25µM, TSHR ag inconclusive
Cc1nc(N)nc2ccccc12	none
CS(=O)(=O)c1ccccc1-c1nnc(NC(=O)c2ccc3c(c2)OCCO3)o1	none (no result: HEK293 cAMP ctrl, TSHR ag)
CCOC(=O)c1nnn(-c2nonc2N)c1COc1ccccc1	HEK293 cAMP ctrl 13µM, TSHR ag inconclusive
CCOC(=O)N1CCN(c2nc(C(F)(F)F)nc3c(C)cc(C)cc23)CC1	HEK293 cAMP ctrl inconclusive, TSHR ag inconclusive
CC1CCN(S(=O)(=O)c2ccc3nc(NCc4ccccc4)ccc3c2)CC1	none (no result: HEK293 cAMP ctrl, TSHR ag)
Cc1ccc2cc(CN(Cc3ccco3)C(=O)C3CCCCC3)c(=O)[nH]c2c1C	HEK293 cAMP ctrl 20µM, TSHR ag inconclusive (no result: Peg3 imprint)
O=C(NCC(c1ccco1)S(=O)(=O)c1ccc(Cl)cc1)c1ccc(C(F)(F)F)cc1 (centres undefined)	none (no result: HEK293 cAMP ctrl, TSHR ag)
CN(C)c1ncc2nc(-c3ccc(Cl)cc3)c(=O)n(-c3ccccc3)c2n1	none
CCOc1ccccc1C(=O)Nc1cccc(-c2nc3ccccc3s2)c1	none (no result: HEK293 cAMP ctrl, TSHR ag)
O=C(c1ccccc1)N(Cc1ccco1)Cc1cccs1	none (no result: HEK293 cAMP ctrl, TSHR ag)
O=C(NC1CCCCC1)C(c1ccccc1F)N(Cc1ccco1)C(=O)Cn1nnc2ccccc21 (centres undefined)	HEK293 cAMP ctrl 20µM, TSHR ag inconclusive
COc1ccccc1N1CCN(C(c2ccccc2Cl)c2nnnn2C(C)(C)C)CC1 (centres undefined)	HEK293 cAMP ctrl inconclusive, TSHR ag inconclusive
CCOc1ccc(-n2c(-c3ccc(Br)cc3)cc3c2CC(C)(C)CC3=O)cc1	none (no result: HEK293 cAMP ctrl, TSHR ag)
O=C(Nc1ccc(CN2CCOCC2)cc1)c1ccc(-c2ccc(Br)cc2)o1	HEK293 cAMP ctrl 25µM, TSHR ag inconclusive
Cn1nnc2cc(C(=O)NCc3ccc4c(c3)OCO4)ccc21	none
O=C(NCCSCc1c(F)cccc1Cl)C1CCN(S(=O)(=O)Cc2ccccc2)CC1	none (no result: HEK293 cAMP ctrl, TSHR ag)
CCc1cnc2c(c1SCC(=O)Nc1ccc(OC)c(OC)c1)c(=O)n(C)c(=O)n2C	none (no result: HEK293 cAMP ctrl, TSHR ag)
COc1cccc(Cn2c(Oc3cccc(C)c3)nc3c2c(=O)n(C)c(=O)n3C)c1	HEK293 cAMP ctrl 25µM, TSHR ag inconclusive
CCn1c(=S)sc2c(=O)n(-c3ccccc3)c(SC)nc21	HEK293 cAMP ctrl 25µM, TSHR ag inconclusive
CC(C)CCNC(=O)C1CCN(S(=O)(=O)c2ccc3c(c2)CCC(=O)N3)CC1	HEK293 cAMP ctrl 6.3µM, TSHR ag inconclusive
Cc1ccc2cc(CN(Cc3cccs3)C(=O)c3ccco3)c3nnnn3c2c1C	HEK293 cAMP ctrl inconclusive, TSHR ag inconclusive
N#CCSc1nnc(Cc2cccc3ccccc23)n1C1CCCCC1	HEK293 cAMP ctrl 16µM, TSHR ag inconclusive
COc1ccccc1C(c1nnnn1CCc1ccccc1)N1CCN(c2ccccc2)CC1 (centres undefined)	HEK293 cAMP ctrl inconclusive, TSHR ag inconclusive
Cc1ccc(-n2c(Cc3ccccc3)nnc2SCc2nc(-c3cccs3)no2)cc1	none (no result: HEK293 cAMP ctrl, TSHR ag)
CC(=O)Nc1ccc(S(=O)(=O)NCCc2cc3c(C)ccc(C)c3[nH]c2=O)cc1	HEK293 cAMP ctrl 25µM, TSHR ag inconclusive
CCOC(=O)c1ccc(NC(=O)CN(Cc2ccc(C)cc2)S(=O)(=O)c2ccc(C)cc2)cc1	none (no result: HEK293 cAMP ctrl, TSHR ag)
C=CCn1c(SCC(=O)c2cccs2)nc2sc(CC)cc2c1=O	HEK293 cAMP ctrl 15.8µM, TSHR ag inconclusive
C[C@H](O)[C@H](O)[C@@H](O)c1cnc2nc(N)[nH]c(=O)c2n1	none (no result: Peg3 imprint)
COc1cccc(-c2noc(C3CCCN(C(=O)Cc4ccccc4)C3)n2)c1 (centres undefined)	HEK293 cAMP ctrl inconclusive, TSHR ag inconclusive
CC1CCN(C(=O)c2c(NC(=O)c3ccccc3F)sc3c2CCC(C(C)(C)C)C3)CC1 (centres undefined)	none (no result: HEK293 cAMP ctrl, TSHR ag)
Cc1nc2cnc(N3CCNCC3)nc2n(C2CC2)c1=O	none (no result: Peg3 imprint)
Cc1cc(C)c2nc(C(F)(F)F)nc(N3CC(C)OC(C)C3)c2c1 (centres undefined)	HEK293 cAMP ctrl 25µM, TSHR ag inconclusive
Cc1cccc(N(C(=O)Cn2nnc3ccccc32)C(C(=O)NCc2ccco2)c2ccncc2)c1C (centres undefined)	none
Cc1ccc(CN(C)C(=O)c2ccccc2Oc2ccccc2)o1	HEK293 cAMP ctrl 32µM, TSHR ag inconclusive
COc1cc(NC(=O)Cc2ccc(Cl)cc2)ccc1NC(=O)c1ccco1	none
COc1ccc(-c2cc(C(F)(F)F)nc(S(=O)(=O)CCCC(=O)Nc3ccccc3C(F)(F)F)n2)cc1OC	none (no result: HEK293 cAMP ctrl, TSHR ag)
CCOC(=O)c1noc2ncn(CC(=O)Nc3ccc(C)c(F)c3)c(=O)c12	none (no result: HEK293 cAMP ctrl, TSHR ag)
O=C(NCC(=O)N(Cc1cccs1)C(C(=O)NC1CCCC1)c1ccncc1)c1ccco1 (centres undefined)	none
COc1ccc(-n2ccnc2SCC(=O)Nc2cccc(OC)c2)cc1	none (no result: HEK293 cAMP ctrl, TSHR ag)
Cc1ccc(C)c2[nH]c(=O)c(CCNC(=O)c3ccc(S(=O)(=O)N(C)C)cc3)cc12	none
Fc1ccc(-n2c(Cc3ccccc3)nnc2SCc2nc(-c3cccs3)no2)cc1	HEK293 cAMP ctrl 25µM, TSHR ag inconclusive
